High-throughput results from PubChem BioAssay.
KCNQ2 enhance: KCNQ2 (rat) channel potentiation. O88943. actives 0.54% (n = 310,000). B-score at 10 µM. CHO-K1 KCNQ2, FluxOR thallium flux fluorescence; active compounds read high;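 active = fluorescence ratio B-score at least 3 SD of library B-scores, with initial fluorescence B-score within 3 of them, cut at about 5.3 in these data; same plate scores as AID 2156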;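 also: B-score of peak minus minimum over baseline fluorescence ratio after K+ and Tl+ stimulus; positive B-score means potentiation of KCNQ2 with more thallium influx and brighter signal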
Target sequence (O88943 whole entry, looked up): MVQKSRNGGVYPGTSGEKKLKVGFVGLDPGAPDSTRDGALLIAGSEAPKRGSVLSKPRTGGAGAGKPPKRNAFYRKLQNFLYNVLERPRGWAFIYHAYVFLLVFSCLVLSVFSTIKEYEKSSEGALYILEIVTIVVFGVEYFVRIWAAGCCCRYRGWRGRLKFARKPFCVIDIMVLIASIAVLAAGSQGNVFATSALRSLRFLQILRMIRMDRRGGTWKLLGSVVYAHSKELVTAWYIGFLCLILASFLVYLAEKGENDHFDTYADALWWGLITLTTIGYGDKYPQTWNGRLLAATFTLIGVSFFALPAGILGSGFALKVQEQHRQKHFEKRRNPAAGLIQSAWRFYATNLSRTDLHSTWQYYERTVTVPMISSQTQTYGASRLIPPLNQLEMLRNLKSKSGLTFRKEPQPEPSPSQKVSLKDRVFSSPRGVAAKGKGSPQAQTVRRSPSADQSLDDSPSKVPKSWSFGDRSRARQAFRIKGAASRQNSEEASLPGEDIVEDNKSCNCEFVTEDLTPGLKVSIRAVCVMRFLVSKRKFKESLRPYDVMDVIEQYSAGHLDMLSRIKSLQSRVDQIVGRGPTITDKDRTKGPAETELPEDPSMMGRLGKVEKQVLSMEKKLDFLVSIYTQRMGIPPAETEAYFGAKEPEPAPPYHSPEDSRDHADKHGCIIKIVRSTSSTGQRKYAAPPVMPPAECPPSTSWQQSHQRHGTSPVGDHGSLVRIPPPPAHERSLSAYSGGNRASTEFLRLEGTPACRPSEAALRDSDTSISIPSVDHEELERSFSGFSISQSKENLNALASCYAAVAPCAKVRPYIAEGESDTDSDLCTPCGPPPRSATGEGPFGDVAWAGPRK
KCNQ2 inh: KCNQ2 (rat) channel inhibition. CHO-K1 KCNQ2, FluxOR thallium flux, 20 min; active compounds read low. actives 1.1% (n = 310,000). O88943. AID 2156. B-score at 10 µM;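 active = fluorescence ratio B-score at most minus 3 library SDs, with starting brightness B-score within 2 library SDs, cut at about -5.5 in these data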
Kir21 confirm: confirmation of mouse Kir2.1 potassium channel inhibitors | actives 41% (n = 2,300) | AID 2032 | Kir2.1-expressing cells, FluxOR thallium flux fluorescence; active compounds read low | Tl flux remaining, % of negative control (active compounds read low), % at 10 µM | shares compounds with KCNQ2 enhance;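 active = Primary-screen hit whose thallium flux fell at least 3 control SD below untreated wells in both duplicates, with normal baseline fluorescence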
HEK293 ctr: alters thallium flux in parental HEK293 cells, Kir2.1 counter-screen. shares compounds with KCNQ2 enhance. AID 2105. FluxOR signal as % of negative control (100 = no effect), % at 10 µM. FluxOR thallium flux fluorescence; 0% = unstimulated blank wells. actives 19% (n = 2,300);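 active = dye signal at least 3 control SD above or below untreated wells in both duplicates, raw fluorescence within 3, either direction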;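 also: percent is based on the flux ratio of peak minus minimum fluorescence over baseline F0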
CHO-K1 ctr: alters thallium flux in parental CHO-K1 cells, KCNQ2 counter-screen | shares compounds with KCNQ2 enhance | activity increase over 3SD of controls, % at 10 µM | actives 43% (n = 1,200) | FluxOR thallium flux fluorescence; zero = vehicle mean+3SD, 100% = vehicle-minus-blank window;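 active = signal rise of at least 3 SD above the untreated control mean, in both duplicate wells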;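 also: counter screen of KCNQ2 potentiator hits so any rise reflects channel-independent effects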
KCNQ1 sel pot: selectivity of KCNQ2 potentiators: effect on human KCNQ1; actives 28% (n = 1,200); shares compounds with KCNQ2 enhance; activation over 3SD threshold, % at 10 µM; CHO KCNQ1 stable, FluxOR thallium flux fluorescence; beyond 3SD, as % of vehicle-control signal;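 active = fluorescence ratio rise of at least 3 SD of vehicle wells above their mean, in both replicate wells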
KCNQ2 pot conf: rat KCNQ2 channel potentiator confirmation | CHO-KCNQ2 cells, FluxOR thallium flux fluorescence | potentiation, less the hit threshold, % at 10 µM | actives 68% (n = 1,200) | shares compounds with KCNQ2 enhance;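 active = fluorescence ratio rising 3 SD or more over the vehicle control mean in both replicates, plus primary screen hit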;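 also: peak minus minimum thallium fluorescence divided by baseline after K/Tl stimulus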
Kir2-1 sel: selectivity of KCNQ2 potentiators: effect on mouse Kir2.1; shares compounds with KCNQ2 enhance; HEK293 Kir2.1, FluxOR thallium flux fluorescence; activity over 3SD threshold, % at 10 µM; actives 2% (n = 1,200); AID 2345;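 active = fluorescence ratio rise of at least 3 SD above the vehicle-control mean, seen in both replicates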
KCNQ2 W236L MoA: potentiates the retigabine-insensitive rat KCNQ2 W236L mutant channel. shares compounds with KCNQ2 enhance. CHO KCNQ2-W236L, automated patch clamp current. current increase over 3SD of negative controls (%), active compounds read high, % at 25 µM. actives 10% (n = 940);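 active = current increase at least 3 SD of the untreated controls above them in both duplicate recordings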
Each line names hits and unclear results; the compound was inactive in the other large screens (follow-up assays come after a bar, where shown). Sampled rows, rich in hits. Any-hit rate of the full collection: about 1.6%.

COc1ccc(C(=O)/C=C/c2cccc(OCc3ccccc3)c2)cc1CSCC(=O)O	none (no result: KCNQ2 enhance) | Kir21 confirm 74% | HEK293 ctr inactive
O=C(OCC(=O)N1CCCC1=O)C1CCN(S(=O)(=O)c2c(Cl)cccc2Cl)CC1	none
CC(C)(C)c1nn(-c2ccccc2)c2[nH]c(=O)c(C=O)cc12	KCNQ2 enhance 6.8 | Kir21 confirm inactive | HEK293 ctr inactive | CHO-K1 ctr 4.4 | KCNQ1 sel pot 12 | KCNQ2 pot conf inactive | Kir2-1 sel inactive
Cc1ccc(-c2cc(-c3n[nH]c(=S)o3)c3ccccc3n2)cc1	KCNQ2 enhance 13.8 | Kir21 confirm inactive | HEK293 ctr 485.5% | CHO-K1 ctr 47.4 | KCNQ1 sel pot inactive | KCNQ2 pot conf 167.5 | Kir2-1 sel inactive | KCNQ2 W236L MoA inactive
COc1ccc(C)cc1NC(=O)CCNC(=O)c1ccco1	none
CCCCCNc1nc2sc3c(c2c(=O)n1-c1cccc(Cl)c1)CCN(C)C3	none (no result: KCNQ2 enhance)
O=S(=O)(NCc1csc(-c2cccs2)n1)c1cccc(C(F)(F)F)c1	none | Kir21 confirm 42% | HEK293 ctr inactive
O=C(O)c1ccccc1NC(c1ccccc1)c1ccc(Cl)cc1 (stereo not given)	KCNQ2 enhance 5.9 | Kir21 confirm inactive | HEK293 ctr inactive | CHO-K1 ctr inactive | KCNQ1 sel pot 16 | KCNQ2 pot conf inactive | Kir2-1 sel inactive
O=C(NCc1cccnc1)C1CC(c2ccc(Cl)c(Cl)c2)=NO1 (stereo not given)	none
CC(C)(C)c1ccc(C(=O)Nc2nnc(C3=COCCO3)o2)cc1	none
CC(CCc1ccc(O)cc1)NC1C2CC3CC(C2)CC1C3 (stereo not given)	none
CC(C)C(c1nnnn1C(C)(C)C)N1CCN(c2cccc(Cl)c2)CC1 (stereo not given)	none (no result: KCNQ2 enhance)
CCn1c(SCC(=O)c2ccc(Cl)cc2)nnc1-c1cccs1	none
Nc1ccc(C(=O)N/N=C/c2cccc(Oc3ccccc3)c2)cc1	none | Kir21 confirm 56% | HEK293 ctr inactive
COc1ccccc1N1CCN(S(=O)(=O)CCNC(=O)c2ccccc2Br)CC1	none
COc1ccc(-c2cc(C(=O)c3c(N)n(C)c(=O)n(C)c3=O)c3ccccc3n2)cc1OC	none
CCCn1c(=O)c(C(=O)NCc2cccnc2)c(O)c2ccccc21	none (no result: KCNQ2 enhance)
Cc1nc(C)c(-c2ccc(SCC(=O)Nc3cccc(Cl)c3C)nn2)s1	none
COCCN(C(=O)CSc1nnc(-c2ccccc2F)o1)c1c(N)n(CC(C)C)c(=O)[nH]c1=O	none
Cc1ccc2c(C)c(C(=O)N3CCCCC3CO)oc2c1C (stereo not given)	none (no result: KCNQ2 enhance)
O=C(NCc1ccccn1)c1ccc(CNS(=O)(=O)c2cccc(Cl)c2)cc1	none
COc1ccc(CCNC(=O)COc2ccc(N(C)S(=O)(=O)c3ccc(Cl)cc3)cc2)cc1	KCNQ2 inh -6.5 | Kir21 confirm inactive | HEK293 ctr inactive
O=C(NC1CCSc2ccccc21)c1cccc([N+](=O)[O-])c1 (stereo not given)	none (no result: KCNQ2 enhance)
COc1cc(C(=O)NCCCC2CCCC2)ccc1OC1CCN(C(C)=O)CC1	none (no result: KCNQ2 enhance)
COc1ccc(-c2nc(CSCC(=O)NC3CCN(Cc4ccccc4)CC3)c(C)o2)cc1OC	none
Cc1cc(C)n(S(=O)(=O)c2ccccc2[N+](=O)[O-])n1	none (no result: KCNQ2 enhance)
O=C(/C=C/c1ccc(Cl)cc1)N1CCN(c2ccccn2)CC1	none (no result: KCNQ2 enhance)
CCOC(=O)c1n[nH]n2c1nc(=S)c1ccccc12	KCNQ2 enhance 8.2 | Kir21 confirm inactive | HEK293 ctr 391% | CHO-K1 ctr inactive | KCNQ1 sel pot inactive | KCNQ2 pot conf 43 | Kir2-1 sel 1.3 | KCNQ2 W236L MoA inactive
COC(=O)CN1C(=S)N(C)C(=O)/C1=C/c1cccs1	none (no result: KCNQ2 enhance)
Cc1ccc(N2CCN(C(=O)c3cc(-c4ccc(F)cc4)[nH]c3C)CC2C)cc1 (stereo not given)	none (no result: KCNQ2 enhance)
Cc1sc2nc(-c3ccncc3)[nH]c(=O)c2c1-c1ccccc1	none
CCC[C@H](CN[C@@H](CNC)[C@H](C)CC)NCCc1cc(C(F)(F)F)cc(C(F)(F)F)c1	none (no result: KCNQ2 enhance)
COc1cc(C(=O)NC(=S)Nc2ccccc2N2CCCC2)cc(OC)c1OC	none (no result: KCNQ2 enhance)
CC(C)NC(=O)Nc1n[nH]c(Nc2ccc(Cl)cc2)n1	KCNQ2 enhance 5.6 | Kir21 confirm inactive | HEK293 ctr inactive | CHO-K1 ctr 9.6 | KCNQ1 sel pot inactive | KCNQ2 pot conf inactive | Kir2-1 sel inactive | KCNQ2 W236L MoA inactive
Cc1ccc(Cl)cc1N1CCN(C(=O)c2ccc(CN3CCOCC3)cc2)CC1	none
CCCCC(=O)OCC(=O)c1[nH]c(C)c(C(C)=O)c1C	none (no result: KCNQ2 enhance)
N#C/C(=N\Nc1ccc(Cl)c(Cl)c1)C(=O)C1CC1	KCNQ2 enhance 6.6 | Kir21 confirm inactive | HEK293 ctr inactive | CHO-K1 ctr 13 | KCNQ1 sel pot inactive | KCNQ2 pot conf inactive | Kir2-1 sel inactive | KCNQ2 W236L MoA inactive
CCOc1ccc(C(=O)NCC(=O)NC(C)CCc2ccccc2)cc1OCC (stereo not given)	none (no result: KCNQ2 enhance)
CCC1(c2ccccc2)NC(=O)N(CC(=O)NC2(C#N)CCCCC2)C1=O (stereo not given)	none
CN1CCN(CC#CC(C)(O)C2CC3C=CC2C3)CC1 (stereo not given)	KCNQ2 enhance 5.38 | Kir21 confirm inactive | HEK293 ctr inactive | CHO-K1 ctr inactive | KCNQ1 sel pot inactive | KCNQ2 pot conf inactive | Kir2-1 sel inactive
COC(=O)c1ccccc1NC(=O)c1cn(-c2ccc(C)c(C)c2)c(=O)c2ccccc12	none (no result: KCNQ2 enhance)
O=C1NC(=O)/C(=C\c2ccc(OCc3ccccc3)cc2)S1	KCNQ2 enhance 8 | Kir21 confirm inactive | HEK293 ctr inactive | CHO-K1 ctr inactive | KCNQ1 sel pot inactive | KCNQ2 pot conf inactive | Kir2-1 sel inactive
CN(C(=O)COC(=O)C1CCN(S(=O)(=O)c2ccc3c(c2)OCCO3)CC1)C1CCS(=O)(=O)C1 (stereo not given)	none
c1ccc(Nc2nnc(-c3cccnc3)s2)cc1	none (no result: KCNQ2 enhance)
CC1CC(C)(C)CC2(C1)NC(=O)N(CC(=O)Nc1ccc(N3CCCCC3)cc1)C2=O (stereo not given)	none (no result: KCNQ2 enhance)
Cc1ccc(NC(=O)COC(=O)[C@H](C)N2C(=O)C3CC=CCC3C2=O)cc1S(=O)(=O)N(C)C (stereo not given in full)	none
NC(N)=N/N=C/c1ccc(OCc2ccccc2)c(OCc2ccccc2)c1	none (no result: KCNQ2 enhance)
Cc1ccc(Nc2nc(-c3ccccc3)cs2)nc1	none
N#Cc1ccc(CSc2nnc(-c3ccccc3)n2Cc2ccco2)cc1	none (no result: KCNQ2 enhance)
Cc1ccc(O)c(C(=O)CC(=O)c2ccc(Cl)cc2)c1	KCNQ2 enhance 6.2 | Kir21 confirm inactive | HEK293 ctr inactive | CHO-K1 ctr inactive | KCNQ1 sel pot inactive | KCNQ2 pot conf inactive | Kir2-1 sel inactive
